The source of these data is PubChem BioAssay (NCI).

“And” between values parts separate entries of the source, which are not always exact repeats. Equal entries are not always repeated. Compounds without any hit were thinned out: in the full panel of roughly 83,000, 20% have a hit.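 Testing used 96-well plates and a 48-hour single-concentration exposure. Example: -40 means 40% of the starting cells died.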 The source made the active and inactive calls. Rule for the calls: active = growth percent below 10; inactive = the rest.

The first assay has as its system K-562 leukemia. Nature of the assay: NCI-60 one-dose screen, 48 h (100 = growth as untreated, 0 = no growth, -100 = all killed). The following applies: 10 µM unless noted.
Regarding `O=C(/C=C\c1cc(Br)ccc1O)/C=C/c1cc(Br)ccc1O`, the growth was 5.64% (active).
Still for that read-out and setting: as for `CC(C)c1ccc2nc3ccc(C(=O)NCCN4CCN(c5ccccc5)CC4)cn3c(=O)c2c1`, the figure is 45.1% (inactive); as for `O=C(/C=C/C=C/c1ccccc1)c1ccco1`, 43% (inactive).
For `CC1(C)CC([P+](c2ccccc2)(c2ccccc2)c2ccccc2)=NN1`, the growth was 9.92% (active).
On the same count and under the same terms, next, `COC(=O)[C@@]12OC[C@]34[C@H]([C@@H](O)[C@@H]1O)[C@@]1(C)[C@H](O)C(=O)C=C(C)[C@@H]1C[C@H]3OC(=O)C(OC(C)=O)[C@@H]24` (stereo partly drawn): -60% (active).
On to `Cc1c2ccccc2c(C)c2c1ccc1ccccc12`, for which the growth is 85.1% (inactive).
The same measure, in the same setting: next, `S=C(N/N=C/c1ccccn1)Nc1ccccn1`: 8.45% (active).
Take `CN(C)C(=O)SC1=C(c2c(Cl)cccc2Cl)C(=O)c2ccccc21`: the growth is -8.92% (active).
On the same count and under the same terms, next, `CCC(CC)COC(=O)c1ccc(O)c(O)c1`: 102% (inactive); `CC1=CC(O)C2CC1C2(C)C` (stereo not drawn): 96.6% (inactive) and 93.4% (inactive); `COc1cc(/C=C(/C)C[N+](=O)[O-])ccc1O`: 69.7% (inactive).
On to `NC1=CC(=O)c2ccccc2C1=O`, for which the growth is 92.6% (inactive).
The same measure, in the same setting: as for `CCN(CC)CCOc1ccc(-c2nc3cc(Cl)ccc3s2)cc1`, the figure is -99.1% (active).
Same read-out and setting: as for `CCOc1ccc(-c2nc3ccc(-c4nc5ccc(N6CCN(C)CC6)cc5[nH]4)cc3[nH]2)cc1`, the figure is 24.9% (inactive); as for `CNC(=O)N/N=C/c1ccc([N+](=O)[O-])o1`, 96.5% (inactive).
On the same count and under the same terms, next, `N#CSCc1ccc(CSC#N)c(Cl)c1`: 33.8% (inactive).

For the next assay, the system named is MALME-3M melanoma. The description is as above. The settings on record: 10 µM unless noted.
`C[n+]1c(/C=C/c2ccc([N+](=O)[O-])cc2)ccc2ccccc21`: the growth was 90.9% (inactive).
The same measure, in the same setting: as for `c1ccc2c(c1)Nc1cc3ccccc3cc1N2`, the figure is 28.4% (inactive); as for `CCOC(=O)/C(=C\c1ccc(-c2ccccc2)cc1)C(C)=O`, 87.1% (inactive); as for `NC(N)=N/N=C/c1ccc([N+](=O)[O-])o1`, 68.1% (inactive).
Still for that read-out and setting: next, `CCCCCCCCCCCCCCCC[N+](C)(CCO)Cc1cnc[nH]1` (stereo not drawn): -3.54% (active); `COC(=O)c1nc(=S)[nH]c(C(=O)OC)c1C(=O)c1ccc2ccccc2c1`: 94.5% (inactive); `CCC(=O)Sc1ccccc1C(=O)Nc1ccc(Cl)cc1`: 6.61% (active).
The same measure, in the same setting: as for `Cc1ccnc(NC(c2ccccc2)c2ccc3cccnc3c2O)c1` (stereo not drawn), the figure is 62.4% (inactive); as for `CC1SC(=S)N(c2ccc(Cl)cc2)C1=O` (stereo not drawn), 104% (inactive) and 108% (inactive); as for `CCN1/C(=C\c2cc[n+](CC)c3ccccc23)C=Cc2ccccc21`, 1.55% (active).
For the molecule `Cc1ccc(C(=Nc2ccccc2)N=P(c2ccccc2)(c2ccccc2)c2ccccc2)cc1`, the growth was -67.8% (active).
For the molecule `CC(C)(C)c1ccc(O)c(C2CCCCC2)c1`, the growth was 115% (inactive).
Take `Cc1ccc(NS(=O)(=O)c2ccc(C)cc2)cc1`: the growth was 105% (inactive) and 101% (inactive).
Still for that read-out and setting: next, `O=C(O)C1C2CC3C(OC(=O)C31)C2Br` (stereo not drawn): 101% (inactive) and 93.5% (inactive); `C=CCOc1ccc(N=NC(C#N)C#N)cc1`: 3.69% (active).
As to `CN(C)c1ccc(C(=C2C=CC(=[N+](C)C)C=C2)c2ccc(N(C)C)cc2)cc1` (tested in a mixture with another compound), the growth is -62.7% (active).
For `O=C(/C=C\c1cc(Br)ccc1O)/C=C/c1cc(Br)ccc1O`, the growth is -5.41% (active).
Same read-out and setting: next, `CC(C)c1ccc2nc3ccc(C(=O)NCCN4CCN(c5ccccc5)CC4)cn3c(=O)c2c1`: 48.3% (inactive).
On the same count and under the same terms, next, `O=C(/C=C/C=C/c1ccccc1)c1ccco1`: 113% (inactive).
On to `CC1(C)CC([P+](c2ccccc2)(c2ccccc2)c2ccccc2)=NN1`, for which the growth is 21.2% (inactive).
Same read-out and setting: next, `COC(=O)[C@@]12OC[C@]34[C@H]([C@@H](O)[C@@H]1O)[C@@]1(C)[C@H](O)C(=O)C=C(C)[C@@H]1C[C@H]3OC(=O)C(OC(C)=O)[C@@H]24` (stereo partly drawn): -70.1% (active); `Cc1c2ccccc2c(C)c2c1ccc1ccccc12`: 88.8% (inactive); `S=C(N/N=C/c1ccccn1)Nc1ccccn1`: 10.6% (inactive).
Still for that read-out and setting: as for `CN(C)C(=O)SC1=C(c2c(Cl)cccc2Cl)C(=O)c2ccccc21`, the figure is -69.7% (active); as for `CCC(CC)COC(=O)c1ccc(O)c(O)c1`, 54.8% (inactive); as for `CC1=CC(O)C2CC1C2(C)C` (stereo not drawn), 97.6% (inactive) and 107% (inactive).
For `COc1cc(/C=C(/C)C[N+](=O)[O-])ccc1O`, the growth was -12.2% (active).
As for `NC1=CC(=O)c2ccccc2C1=O`, the growth was 38.8% (inactive).
For the molecule `CCN(CC)CCOc1ccc(-c2nc3cc(Cl)ccc3s2)cc1`, the growth is 28.7% (inactive).
Still for that read-out and setting: next, `CCOc1ccc(-c2nc3ccc(-c4nc5ccc(N6CCN(C)CC6)cc5[nH]4)cc3[nH]2)cc1`: -87.8% (active); `CNC(=O)N/N=C/c1ccc([N+](=O)[O-])o1`: 112% (inactive).
Turning to `N#CSCc1ccc(CSC#N)c(Cl)c1`, the growth is 54.3% (inactive).
